{"source": "PubChem BioAssay (Tox21)", "note": "“And” between values parts separate entries of the source, which are not always exact repeats. Equal values may be shown once. Inconclusive results are not listed. Entries that show only a call come without a potency. The source made the active and inactive calls. Unless noted, calls follow the shape of the full dose curve.", "data": [{"tested_on": "not listed separately", "assay": "qHTS assay for small molecule activators of the heat shock response signaling pathway (AID 743210; active = well fitted activation curve with a large enough effect in the signal ratio in the repeat runs, with a control signal flat, not every such curve was filed as active; the % refers to the signal ratio)", "conditions": "HeLa HSE-bla reporter, beta-lactamase ratio, 5 h; series mostly up to 62.6 µM", "summary_of_the_method": "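HSE-bla HeLa cells (beta-lactamase reporter under heat shock response elements) were exposed to compounds for 5 h at 37 C, then loaded with LiveBLAzer B/G FRET substrate for 2.5 h at room temperature before fluorescence reading.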", "values": [{"smiles": "CO[C@H]1C=CO[C@@]2(C)Oc3c(C)c(O)c4c(O)c(c(/C=N/N5CCN(C)CC5)c(O)c4c3C2=O)NC(=O)/C(C)=C\\C=C[C@H](C)[C@H](O)[C@@H](C)[C@@H](O)[C@@H](C)[C@H](OC(C)=O)[C@@H]1C", "outcome": "inactive"}, {"smiles": "NC(=O)NO", "outcome": "inactive"}, {"smiles": "NCCNc1cccc2ccccc12", "outcome": "inactive"}, {"smiles": "c1ccc2[nH]c(-c3cscn3)nc2c1", "outcome": "inactive"}, {"smiles": "O=C1OC(c2ccc(O)cc2)(c2ccc(O)cc2)c2ccccc21", "outcome": "inactive"}, {"smiles": "NC(=O)N/N=C/c1ccc([N+](=O)[O-])o1", "outcome": "inactive"}, {"smiles": "CC1=NN(c2ccccc2)C(=O)C1", "outcome": "inactive"}, {"smiles": "Cc1cccc(Nc2cc(Cl)nc(SCC(=O)O)n2)c1C", "outcome": "inactive"}, {"smiles": "CCc1cc(C(N)=S)ccn1", "outcome": "inactive"}, {"smiles": "C[C@]12C[C@H](O)[C@H]3[C@@H](CCC4=CC(=O)CC[C@@]43C)[C@@H]1CC[C@@H]2C(=O)CO", "outcome": "inactive"}, {"smiles": "CCn1cc(C(=O)O)c(=O)c2ccc(C)nc21", "outcome": "inactive"}, {"smiles": "CC(=O)/C=C/C1=C(C)CCCC1(C)C", "outcome": "inactive"}, {"smiles": "COc1ccccc1NC(=O)CC(C)=O", "outcome": "inactive"}, {"smiles": "C[C@]12CC[C@@H]3c4ccc(O)cc4C[C@@H](CCCCCCCCCS(=O)CCCC(F)(F)C(F)(F)F)[C@H]3[C@@H]1CC[C@@H]2O", "note": "(some centres not stated)", "outcome": "inactive"}, {"smiles": "O=C(OCc1ccccc1)c1ccccc1", "outcome": "inactive"}, {"smiles": "O=C(O)CN(CC(=O)O)CC(=O)O", "outcome": "inactive"}, {"smiles": "C#C[C@]1(O)CC[C@H]2[C@@H]3CCc4cc(O)ccc4[C@H]3CC[C@@]21C", "outcome": "inactive"}, {"smiles": "NC(=O)c1ccc([N+](=O)[O-])cc1Cl", "outcome": "inactive"}, {"smiles": "C[C@]12CC[C@@H]3c4ccc(O)cc4CC[C@H]3[C@@H]1CCC2=O", "outcome": "inactive"}, {"smiles": "Cc1c(N(C)C)c(=O)n(-c2ccccc2)n1C", "outcome": "inactive"}, {"smiles": "COc1ccc(C(=O)c2ccccc2)c(O)c1", "outcome": "inactive"}, {"smiles": "NC(=O)OCC(COC(N)=O)c1ccccc1", "outcome": "inactive"}, {"smiles": "COc1ccc(O)cc1", "outcome": "inactive"}, {"smiles": "C[C@]12C=CC(=O)C=C1CC[C@@H]1[C@@H]2C(=O)C[C@@]2(C)[C@H]1CC[C@]2(O)C(=O)CO", "outcome": "inactive"}, {"smiles": "O=c1cc[nH]c(=O)[nH]1", "outcome": "inactive"}, {"smiles": "CC(C)(C)CC(C)(C)c1ccc(O)c(-n2nc3ccccc3n2)c1", "outcome": "inactive"}, {"smiles": "C/C=C/c1ccc(O)c(OC)c1", "outcome": "inactive"}]}, {"tested_on": "not listed separately", "assay": "qHTS assay to identify small molecule agonists of the peroxisome proliferator-activated receptor delta (PPARd) signaling pathway - cell viability counter screen (AID 743211; active = well fitted cell-killing curve with a large enough effect in the repeat runs; also: nearly all actives have a fitted effect of over 55% in size; also: potency is read from the fitted curve at half-maximal effect)", "conditions": "PPARd-bla HEK293H viability, CellTiter-Glo luminescence, 17 h; series mostly up to 62.6 µM", "summary_of_the_method": "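Multiplexed format: after the 2 h room-temperature LiveBLAzer B/G FRET step, CellTiter-Glo was added to the same wells. Luminescence after 30 min gave cell viability; compound exposure was 17 h at 37C.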", "values": [{"smiles": "CO[C@H]1C=CO[C@@]2(C)Oc3c(C)c(O)c4c(O)c(c(/C=N/N5CCN(C)CC5)c(O)c4c3C2=O)NC(=O)/C(C)=C\\C=C[C@H](C)[C@H](O)[C@@H](C)[C@@H](O)[C@@H](C)[C@H](OC(C)=O)[C@@H]1C", "Potency": "inactive"}, {"smiles": "CC1=C(/C=C/C(C)=C/C=C/C(C)=C/C(=O)O)C(C)(C)CCC1", "Potency": "inactive"}, {"smiles": "c1ccc2[nH]c(-c3cscn3)nc2c1", "Potency": "inactive"}, {"smiles": "O=C1OC(c2ccc(O)cc2)(c2ccc(O)cc2)c2ccccc21", "Potency": "inactive"}, {"smiles": "NC(=O)N/N=C/c1ccc([N+](=O)[O-])o1", "Potency": "inactive"}, {"smiles": "CC1=NN(c2ccccc2)C(=O)C1", "Potency": "inactive"}, {"smiles": "C[C@]12C[C@H](O)[C@H]3[C@@H](CCC4=CC(=O)CC[C@@]43C)[C@@H]1CC[C@@H]2C(=O)CO", "Potency": "inactive"}, {"smiles": "CC(C)=CCC/C(C)=C/CO", "Potency": "inactive"}, {"smiles": "O=C(OCc1ccccc1)c1ccccc1", "Potency": "inactive"}, {"smiles": "CCCCOCCOCCSC#N", "Potency": "inactive"}, {"smiles": "C[C@]12CC[C@@H]3c4ccc(O)cc4CC[C@H]3[C@@H]1CCC2=O", "Potency": "inactive"}, {"smiles": "Cc1c(N(C)C)c(=O)n(-c2ccccc2)n1C", "Potency": "inactive"}, {"smiles": "COc1ccc(C(=O)c2ccccc2)c(O)c1", "Potency": "inactive"}, {"smiles": "NC(=O)OCC(COC(N)=O)c1ccccc1", "Potency": "inactive"}, {"smiles": "COc1ccc(O)cc1", "Potency": "inactive"}, {"smiles": "C[C@]12C=CC(=O)C=C1CC[C@@H]1[C@@H]2C(=O)C[C@@]2(C)[C@H]1CC[C@]2(O)C(=O)CO", "Potency": "inactive"}, {"smiles": "CC(C)(C)CC(C)(C)c1ccc(O)c(-n2nc3ccccc3n2)c1", "Potency": "49.7 µM (active) and 49 µM (active)"}, {"smiles": "C/C=C/c1ccc(O)c(OC)c1", "Potency": "inactive"}]}, {"target": "Peroxisome proliferator-activated receptor delta (Homo sapiens) (UniProt Q03181)", "sequence (Q03181 whole entry, looked up)": "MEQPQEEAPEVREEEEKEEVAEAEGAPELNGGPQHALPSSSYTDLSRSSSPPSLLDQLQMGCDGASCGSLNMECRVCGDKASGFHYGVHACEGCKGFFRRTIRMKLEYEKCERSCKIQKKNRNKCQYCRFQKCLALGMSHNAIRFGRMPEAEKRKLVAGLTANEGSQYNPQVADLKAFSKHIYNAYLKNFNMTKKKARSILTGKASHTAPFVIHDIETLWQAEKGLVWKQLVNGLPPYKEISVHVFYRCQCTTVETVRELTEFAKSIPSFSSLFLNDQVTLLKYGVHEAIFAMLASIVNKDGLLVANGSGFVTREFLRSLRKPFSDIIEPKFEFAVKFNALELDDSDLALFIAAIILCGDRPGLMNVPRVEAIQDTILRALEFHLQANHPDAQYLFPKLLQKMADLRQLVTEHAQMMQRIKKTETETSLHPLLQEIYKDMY", "assay": "qHTS assay to identify small molecule agonists of the peroxisome proliferator-activated receptor delta (PPARd) signaling pathway (AID 743212)", "conditions": "HEK293H PPARd-UAS-bla, beta-lactamase FRET ratio, 17 h; series mostly up to 62.6 µM", "summary_of_the_method": "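GeneBLAzer PPARd UAS-bla HEK293H cells (beta-lactamase reporter under UAS control), plated and rested 5 h at 37 C, then exposed to compounds in DMSO at 37 C; LiveBLAzer B/G FRET substrate added, 2 h room temperature, fluorescence read.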", "values": [{"smiles": "CO[C@H]1C=CO[C@@]2(C)Oc3c(C)c(O)c4c(O)c(c(/C=N/N5CCN(C)CC5)c(O)c4c3C2=O)NC(=O)/C(C)=C\\C=C[C@H](C)[C@H](O)[C@@H](C)[C@@H](O)[C@@H](C)[C@H](OC(C)=O)[C@@H]1C", "outcome": "inactive"}, {"smiles": "NC(=O)NO", "outcome": "inactive"}, {"smiles": "NCCNc1cccc2ccccc12", "outcome": "inactive"}, {"smiles": "c1ccc2[nH]c(-c3cscn3)nc2c1", "outcome": "inactive"}, {"smiles": "NC(=O)N/N=C/c1ccc([N+](=O)[O-])o1", "outcome": "inactive"}, {"smiles": "CC1=NN(c2ccccc2)C(=O)C1", "outcome": "inactive"}, {"smiles": "C[C@]12C[C@H](O)[C@H]3[C@@H](CCC4=CC(=O)CC[C@@]43C)[C@@H]1CC[C@@H]2C(=O)CO", "outcome": "inactive"}, {"smiles": "CCn1cc(C(=O)O)c(=O)c2ccc(C)nc21", "outcome": "inactive"}, {"smiles": "COc1ccccc1NC(=O)CC(C)=O", "outcome": "inactive"}, {"smiles": "C[C@]12CC[C@@H]3c4ccc(O)cc4C[C@@H](CCCCCCCCCS(=O)CCCC(F)(F)C(F)(F)F)[C@H]3[C@@H]1CC[C@@H]2O", "note": "(some centres not stated)", "outcome": "inactive"}, {"smiles": "O=C(OCc1ccccc1)c1ccccc1", "outcome": "inactive"}, {"smiles": "O=C(O)CN(CC(=O)O)CC(=O)O", "outcome": "inactive"}, {"smiles": "CCCCOCCOCCSC#N", "outcome": "inactive"}, {"smiles": "C#C[C@]1(O)CC[C@H]2[C@@H]3CCc4cc(O)ccc4[C@H]3CC[C@@]21C", "outcome": "inactive"}, {"smiles": "NC(=O)c1ccc([N+](=O)[O-])cc1Cl", "outcome": "inactive"}, {"smiles": "Cc1c(N(C)C)c(=O)n(-c2ccccc2)n1C", "outcome": "inactive"}, {"smiles": "COc1ccc(C(=O)c2ccccc2)c(O)c1", "outcome": "inactive"}, {"smiles": "NC(=O)OCC(COC(N)=O)c1ccccc1", "outcome": "inactive"}, {"smiles": "COc1ccc(O)cc1", "outcome": "inactive"}, {"smiles": "O=c1cc[nH]c(=O)[nH]1", "outcome": "inactive"}, {"smiles": "CC(C)(C)CC(C)(C)c1ccc(O)c(-n2nc3ccccc3n2)c1", "outcome": "inactive"}, {"smiles": "C/C=C/c1ccc(O)c(OC)c1", "outcome": "inactive"}]}]}
